Assay outcomes as filed in PubChem.
GDH-TPI counter: inhibits GDH-TPI coupling enzymes, artifact for Mtb FBA screen; 360,000 tested, 1.2% active; inhibition, % at 4.8 µM; GDH-TPI coupled enzyme counterscreen, NADH absorbance; in the data active = inhibition above about 30%
Anthrax LF prot: inhibitors of Bacillus anthracis lethal factor protease; P15917; multiplex microsphere protease cleavage assay, LF; inhibition, % at 10 µM; 360,000 tested, 0.12% active; AID 588501
Target sequence (P15917 whole entry, looked up): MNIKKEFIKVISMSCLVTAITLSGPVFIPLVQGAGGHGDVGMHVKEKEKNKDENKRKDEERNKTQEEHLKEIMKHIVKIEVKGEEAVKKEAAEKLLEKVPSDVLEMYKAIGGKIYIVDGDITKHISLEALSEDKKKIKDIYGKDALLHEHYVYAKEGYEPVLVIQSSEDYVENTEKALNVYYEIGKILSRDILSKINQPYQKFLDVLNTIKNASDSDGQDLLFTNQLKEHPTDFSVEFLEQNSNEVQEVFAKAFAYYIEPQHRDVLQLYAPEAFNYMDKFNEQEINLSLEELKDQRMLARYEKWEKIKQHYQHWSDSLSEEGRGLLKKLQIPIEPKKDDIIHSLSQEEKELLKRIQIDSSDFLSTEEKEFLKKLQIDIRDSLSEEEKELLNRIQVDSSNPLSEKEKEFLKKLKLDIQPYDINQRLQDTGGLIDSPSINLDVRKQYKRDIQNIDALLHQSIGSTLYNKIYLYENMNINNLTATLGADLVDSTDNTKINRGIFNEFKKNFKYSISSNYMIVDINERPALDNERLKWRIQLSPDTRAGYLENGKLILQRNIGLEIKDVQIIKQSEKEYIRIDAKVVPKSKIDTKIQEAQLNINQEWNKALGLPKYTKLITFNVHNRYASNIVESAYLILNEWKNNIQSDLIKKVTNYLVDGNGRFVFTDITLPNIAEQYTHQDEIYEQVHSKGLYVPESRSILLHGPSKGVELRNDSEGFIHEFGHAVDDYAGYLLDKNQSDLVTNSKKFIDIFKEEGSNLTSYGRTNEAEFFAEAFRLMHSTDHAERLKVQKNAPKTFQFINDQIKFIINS
FBA Mtb inh: Mtb fructose-bisphosphate aldolase inhibition; P9WQA3; purified M. tuberculosis FBA, fluorescence read-out; inhibition, % at 1 µM; 360,000 tested, 2.3% active; AID 588726; in the data active = inhibition above about 27%
Bead autofluor: counter-screen for toxin protease inhibitors: compound fluorescence; 360,000 tested, 3.1% active; AID 624483; compound autofluorescence counterscreen, microsphere flow cytometry; active compounds read high; fluorescence intensity (no concentration beside the values); in the data active = fluorescence intensity above about 16000; inconclusive = no clear call, values can overlap the other calls
BoNT-F LC inh: inhibitors of Botulinum neurotoxin F light chain protease. Multiplex microsphere protease cleavage assay, flow cytometry. inhibition, % at 10 µM. 360,000 tested, 0.22% active; in the data active = inhibition above about 35%, passing the limit was not always enough; inconclusive = no clear call, values can overlap the other calls
BoNT A protease: inhibitors of Botulinum neurotoxin A light chain protease | multiplex microsphere protease substrate cleavage, flow cytometry | 360,000 tested, 0.17% active | AID 588499 | inhibition, % at 10 µM
Numbers stand for hits; . = inactive; ? = inconclusive; / = no result given. Compounds with a hit are over-represented: about 6.7% of the library has one in this group of screens. Cut-off read from the data, not from the text of the source, unless noted: active = inhibition above about 30%; inconclusive = no clear call, values can overlap the other calls; inactive = below that.

SMILES | GDH-TPI counter | Anthrax LF prot | FBA Mtb inh | Bead autofluor | BoNT-F LC inh | BoNT A protease
CC(=O)c1nc2ccccc2n1S(=O)(=O)c1ccc(C)cc1 | . | . | . | . | . | .
CCCC(=Nc1ccc(N)cc1)C1=C(O)C(C(=O)OC)C(C)(C)CC1=O (stereo not drawn) | . | . | . | 23098 | . | ?
CC1(C(=O)NS(=O)(=O)c2ccccc2Cl)CCN1C(=O)C1CC1 (stereo not drawn) | . | . | . | . | . | .
COc1ccc(C=CC(=O)c2ccc(OC)c(OC)c2)cc1O | 40.3 | . | . | . | . | .
Cc1c(OCC(=O)N2C[C@H]3C[C@@H](C2)c2cccc(=O)n2C3)ccc2c3c(c(=O)oc12)CCC3 | . | . | . | . | . | .
COc1ccc2c(c1)[nH]c1c(C)nccc12 | . | . | 150.5 | . | . | .
Cc1cc(OCC(=O)N[C@@H](Cc2c[nH]c3ccccc23)C(=O)O)c2c(C)c(C)c(=O)oc2c1 | . | . | . | . | . | .
Cc1ccc(NC(=S)/C(=C(\[O-])c2ccc(Cl)s2)[n+]2cccc(CO)c2)cc1C | . | . | . | . | . | .
CN1c2ccsc2/C(=N/NC(=O)c2c(F)cccc2F)CS1(=O)=O | 34.4 | . | . | . | . | .
Cc1cccc(NS(=O)(=O)c2ccc(Br)s2)n1 | . | . | . | 19822 | . | .
COc1ccc(-c2cn3c(C)c(C(=O)NC(C)(C)C)sc3n2)cc1 | . | . | . | . | . | .
CCN(CC)c1ccc(NC(=O)Cn2nnc(-c3cccc(OC)c3OC)n2)c(C)c1 | . | . | . | 20991 | . | .
Cc1c(CC(=O)NCCCO)c(=O)oc2cc3c(cc12)CCC(C)(C)O3 | . | . | 182.8 | . | . | .
Cc1cccc(C(=O)c2ccccc2C(=O)O)c1O | . | . | . | . | . | .
CC1(C)CC(=O)C2=C(C1)N(c1ccc(F)cc1)C(=O)C2(NC(=O)c1ccccc1F)C(F)(F)F (stereo not drawn) | . | . | . | . | . | .
O=C(NCCCN1CCC(Cc2ccccc2)CC1)C1CC(=O)N(C2CCCCCC2)C1 (stereo not drawn) | . | . | . | 20812 | . | .
CC(c1ccccc1)c1nnc(NC(=O)Nc2ccccc2)s1 (stereo not drawn) | . | / | . | / | / | /
Cc1c(C(=O)N2CCC(C)CC2)sc2ncnc(N(C)c3ccccc3)c12 | 34.8 | . | . | . | . | .
CC(=O)Nc1ccc(S(=O)(=O)NCCS(=O)(=O)N2CCN(c3ccccc3)CC2)cc1 | . | . | . | . | . | .
COc1ccc(OC)c(C=NNC(=O)c2ccc(NS(=O)(=O)c3cccs3)cc2)c1 | 38.9 | . | . | . | . | .
CCCCn1c(N)nc2ccccc21 | . | . | . | . | . | .
Cc1ccc(Oc2nsnc2N2CCOCC2)cc1 | . | . | . | 20142 | . | .
O=S(=O)(c1ccc(OCc2ccc(Br)cc2)cc1)N1CCOCC1 | . | . | . | . | . | .
O=c1ccc2cc(S(=O)(=O)N3CCN(c4cc(Cl)ccc4Cl)CC3)ccc2o1 | . | . | . | . | . | .
C=CCN(CC=C)c1nc2ccccc2nc1C(C#N)C(=O)OCCOC (stereo not drawn) | . | . | 57.4 | . | . | .
SMILES | GDH-TPI counter | Anthrax LF prot | FBA Mtb inh | Bead autofluor | BoNT-F LC inh | BoNT A protease
CC(C)C(O)(C#CCN1CCCC1)c1ccccc1 (stereo not drawn) | . | . | . | . | . | .
CCOC(=O)C1=C(C)Nc2sc(C(=O)c3ccc(OC)cc3)c(N)c2C1c1ccc(C(=O)OC)cc1 (stereo not drawn) | . | . | . | . | . | 29.8
COc1ccc(N(CC(=O)Nc2cccc(C)c2C)S(=O)(=O)c2c(C)n[nH]c2C)cc1 | . | . | . | 20057 | . | ?
O=C(c1ccc(Cl)cc1)c1cnc(Nc2ccccc2Cl)s1 | . | . | . | 20938 | . | ?
FC(F)(F)c1ccc2c(c1)n(Cc1ccccc1)c1[n+]2CCCCC1 | . | . | . | 20850 | . | .
CCC/C(=C1/C(=O)CC(C)(C)C(C(=O)OC)C1=O)N1CCCC1 (stereo not drawn) | . | . | . | . | . | .
CCCN(CCC)S(=O)(=O)c1ccc(C(=O)OCCN2C(=O)c3cccc4c(N5CCOCC5)ccc(c34)C2=O)cc1 | . | 37 | . | . | . | 37
CCCCNC(=S)N(C)/N=C/c1c(C)[nH]c2ccccc12 | . | . | . | . | . | 32
COc1ccc(NC(=S)N(CCc2c(C)[nH]c3ccccc23)Cc2ccco2)cc1 | . | . | . | . | . | .
Cc1cc(N2CCOCC2)nc2ccc(NC(=O)C3CCCCC3)cc12 | . | . | . | . | . | .
CN1CCS/C1=C/C=C1/SC(=S)N(Cc2ccccc2)C1=O | . | . | . | . | . | .
O=C(c1cnc(-c2ccccc2)s1)c1ccc(Cl)cc1Cl | . | . | . | 22951 | . | ?
COc1ccc(OC)c(-c2csc3nnc(SCC(=O)Nc4ccc(NC(C)=O)cc4)n23)c1 | . | . | . | 20934 | . | .
CCOC(=O)c1cnc(NCc2ccccc2)nc1C | . | . | . | 16359 | . | .
Cc1cc(C)nc(NC(=O)Cc2ccc(Cl)cc2)c1 | . | . | . | . | . | .
Cn1nc(-c2ccccc2)nc1-c1ccccc1 | . | . | . | . | . | .
C=CCSc1nnc(-c2nnc(SCC=C)n2-c2ccccc2)n1-c1ccccc1 | . | . | . | . | . | .
Cc1[nH]c(=S)c(C#N)c2c1CCCC2 | . | . | . | . | . | .
Nc1nonc1-n1nnc(C(=O)N/N=C/c2cccs2)c1-c1ccc2c(c1)OCO2 | 38.6 | . | . | . | . | .
Cc1ccc(S(=O)(=O)NNC(=O)c2ccccc2O)cc1 | . | . | . | . | 39.1 | .
O=C(Cc1ccccc1)NNC(=O)Nc1ccc(Cl)c(Cl)c1 | . | . | . | . | . | .
CCn1cc(CNCc2c(C(=O)N3CCCCC3)nc3c(C)cccn23)cn1 | . | . | . | . | . | .
COc1ccc(C(C(=O)NCC2CCCO2)N(Cc2ccccc2)C(=O)c2snc(C(N)=O)c2N)cc1OC (stereo not drawn) | . | . | . | . | . | .
COc1ccccc1C=Cc1ccnc2ccccc12 | . | . | . | . | . | .
CCOc1ccc(N(CC)S(=O)(=O)c2ccc3c(c2)oc(=O)n3C)cc1 | . | . | . | 17539 | . | .
CC(C)Cc1nc2oc3c(Cl)ncnc3c2c2c1CCCC2 | . | . | . | . | ? | .
Cc1cc(C)c2c(CN3CCN(C)CC3)cc(=O)oc2c1 | . | . | . | 16812 | . | .
O=[N+]([O-])c1ccc(OCc2cccc(COc3ccc([N+](=O)[O-])cc3)n2)cc1 | . | . | . | . | . | .
N#Cc1ccc(Nc2nc(-c3ccccc3)c(C(=O)c3ccccc3)s2)cc1 | / | . | . | . | . | .
